Experimental data: publication PMC5892938, “SARNAclust: Semi-automatic detection of RNA protein binding motifs from immunoprecipitation data”
Over roughly 11,000 sequences, “log2 fold change” has its median near 0.00022; the highest 2% begin near 0.34. The list shows a part of the results.

molecular target: GST-SBP-SLBP (stem-loop binding protein) (Homo sapiens, UniProt Q14493 1-270); test: targeted RNA Bind-n-Seq; RBNS binding buffer: 25 mM Tris pH 7.5, 150 mM KCl, 3 mM MgCl2, 0.1% Tween, 0.5 mg/mL BSA, 1 mM DTT; 27 nM protein, 750 pM RNA pool; temperature not stated; high values mean tight binding; settings: protein: recombinant; tags: N-terminal GST and SBP (pGEX6P1-SBP); structured_RNA
Procedure, shortened: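 A designed RNA oligo pool, transcribed with T7, was present at 750 pM and incubated in RBNS binding buffer with 27 nM of GST-SBP-tagged protein that had been expressed in Rosetta(DE3) pLysS E. coli and purified with glutathione. After reverse transcription with a 10-nucleotide barcoded primer and PCR, the bound RNA was sequenced as 200-cycle paired-end reads on a MiSeq. Each sequence's binding signal is the DEseq binary-logarithm fold change in read counts, computed after joining reads with FLASH, aligning with HISAT2 and collapsing by barcode.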

| Sequence | binding signal [log2 fold change] |
| --- | --- |
| GGUCACGUCUCAAUCAACUCUAAGGAGGGGGGGAAAACCCCUUUACCCUCAUCAUCAACAGCUCGCAGUCAAG | 0.486 ± 0.425 |
| GGUCACGUCUCAAUCAACUCUAAGGAGGGGGGGAAAACCCCUUUACCCUCACACUCAACAGCUCGCAGUCAAG | 0.396 ± 0.454 |
| GGUCACGUCUCAAUCAACUCUCAGGAGGGGGGGAAAACCCCUUUACCCUCAUCGUCAACAGCUCGCAGUCAAG | 0.309 ± 0.421 |
| GGUCACGUCUCAAUCAACUCAACUGAGGGGGGGAAAACCCCUUUACCCUCCAAAUCAACAGCUCGCAGUCAAG | 0.448 ± 0.446 |
| GGUCACGUCUCAAUCAACUCAACUGAGGGGGGGAAAACCCCUUUACCCUCCACAUCAACAGCUCGCAGUCAAG | 0.388 ± 0.423 |
| GGUCACGUCUCAAUCAACUCUCCAGAGGGGGGGAAAACCCCUUUACCCUCAACAUCAACAGCUCGCAGUCAAG | 0.304 ± 0.431 |
| GGUCACGUCUCAAUCAACUCAAUAGAGGGGGGGAAAACCCCUUUACCCUCCCAAUCAACAGCUCGCAGUCAAG | 0.325 ± 0.459 |
| GGUCACGUCUCAAUCAACUCCCAAGAGGGGGGGAAAACCCCUUUACCCUCGUAAUCAACAGCUCGCAGUCAAG | 0.444 ± 0.442 |
| GGUCACGUCUCAAUCAACUCCCAAGAGGGGGGGAAAACCCCUUUACCCUCACUCUCAACAGCUCGCAGUCAAG | 0.558 ± 0.444 |
| GGUCACGUCUCAAUCAACUCUUACGAGGGGGGGAAAACCCCUUUGCCCUCAACAUCAACAGCUCGCAGUCAAG | 0.326 ± 0.377 |
| GGUCACGUCUCAAUCAACUCUUACGAGGGGGGGAAAACCCCUUUGCCCUCAAAUUCAACAGCUCGCAGUCAAG | 0.347 ± 0.395 |
| GGUCACGUCUCAAUCAACUCUUACGAGGGGGGGAAAACCCCUUUACCCUCAAAUUCAACAGCUCGCAGUCAAG | 0.37 ± 0.399 |
| GGUCACGUCUCAAUCAACUCUCACGAGGGGGGGAAAACCCCUUUACCCUCAAAUUCAACAGCUCGCAGUCAAG | 0.315 ± 0.408 |
| GGUCACGUCUCAAUCAACUCUUCAGAGGGGGGGAAAACCCCUUUACCCUCCUAAUCAACAGCUCGCAGUCAAG | 0.368 ± 0.433 |
| GGUCACGUCUCAAUCAACUCUUCAGAGGGGGGGAAAACCCCUUUACCCUCCGUUUCAACAGCUCGCAGUCAAG | 0.44 ± 0.434 |
| GGUCACGUCUCAAUCAACUCGUUUUCAGGAGUUUACUCCUGCUUAUUCAACAGCUCGCAGUCAAG | 0.329 ± 0.222 |
| GGUCACGUCUCAAUCAACUCAAAAGAGGGGGGGAAAACCCCUUUGCCCUCGAUAUCAACAGCUCGCAGUCAAG | 0.336 ± 0.363 |
| GGUCACGUCUCAAUCAACUCACAAGAGGGGGGGAAAACCCCUUUGCCCUCGAUAUCAACAGCUCGCAGUCAAG | 0.468 ± 0.396 |
| GGUCACGUCUCAAUCAACUCACAAGAGGGGGGGAAAACCCCUUUGCCCUCCGUAUCAACAGCUCGCAGUCAAG | 0.416 ± 0.404 |
| GGUCACGUCUCAAUCAACUCCCACGAGGGGGGGAAAACCCCUUUACCCUCAACCUCAACAGCUCGCAGUCAAG | 0.335 ± 0.423 |
| GGUCACGUCUCAAUCAACUCCCACGAGGGGGGGAAAACCCCUUUACCCUCACACUCAACAGCUCGCAGUCAAG | 0.366 ± 0.434 |
| GGUCACGUCUCAAUCAACUCCCACGAGGGGGGGAAAACCCCUUUACCCUCUCAAUCAACAGCUCGCAGUCAAG | 0.362 ± 0.418 |
| GGUCACGUCUCAAUCAACUCAAUCGAGGGGGGGAAAACCCCUUUGCCCUCAUCUUCAACAGCUCGCAGUCAAG | 0.419 ± 0.432 |
| GGUCACGUCUCAAUCAACUCAAACGAGGGGGGGAAAACCCCUUUGCCCUCAUCUUCAACAGCUCGCAGUCAAG | 0.58 ± 0.399 |

| Sequence | binding signal [log2 fold change] |
| --- | --- |
| GGUCACGUCUCAAUCAACUCAACAGAGGGGGGGAAAACCCCUUUACCCUCAAUAUCAACAGCUCGCAGUCAAG | 0.362 ± 0.427 |
| GGUCACGUCUCAAUCAACUCCUCAGAGGGGGGGAAAACCCCUUUACCCUCAAUAUCAACAGCUCGCAGUCAAG | 0.394 ± 0.424 |
| GGUCACGUCUCAAUCAACUCCUCAGAGGGGGGGAAAACCCCUUUACCCUCGUCCUCAACAGCUCGCAGUCAAG | 0.382 ± 0.44 |
| GGUCACGUCUCAAUCAACUCAAUAGAGGGGGGGAAAACCCCUUUACCCUCAAACUCAACAGCUCGCAGUCAAG | 0.319 ± 0.424 |
| GGUCACGUCUCAAUCAACUCCCUCGAGGGGGGGAAAACCCCUUUACCCUCAUCGUCAACAGCUCGCAGUCAAG | 0.532 ± 0.391 |
| GGUCACGUCUCAAUCAACUCCCUCGAGGGGGGGAAAACCCCUUUACCCUCAUUAUCAACAGCUCGCAGUCAAG | 0.395 ± 0.38 |
| GGUCACGUCUCAAUCAACUCUAUUCCCAGGGAAAGCCCUGGUAUUUUCAACAGCUCGCAGUCAAG | 0.387 ± 0.281 |
| GGUCACGUCUCAAUCAACUCUAUCCCCAGGGAAAGCCCUGGUAUAUUCAACAGCUCGCAGUCAAG | 0.366 ± 0.305 |
| GGUCACGUCUCAAUCAACUCUAUUCCCAGGGAAAGCCCUGGUAUUCUCAACAGCUCGCAGUCAAG | 0.307 ± 0.273 |
| GGUCACGUCUCAAUCAACUCUAUCCCCAGGGAAAUCCCUGGUAUAUUCAACAGCUCGCAGUCAAG | 0.333 ± 0.304 |
| GGUCACGUCUCAAUCAACUCAAUCCCCAGGGAAAGCCCUGGUAUUCUCAACAGCUCGCAGUCAAG | 0.378 ± 0.274 |
| GGUCACGUCUCAAUCAACUCUAUUCCCAGGGAAAGCCCUGGCUAUCUCAACAGCUCGCAGUCAAG | 0.342 ± 0.296 |
| GGUCACGUCUCAAUCAACUCUUCUUCCAGGGAAAUCCCUGGCAUACUCAACAGCUCGCAGUCAAG | 0.399 ± 0.235 |
| GGUCACGUCUCAAUCAACUCAUCUCCCAGGGAAAACCCUGGUAUAUUCAACAGCUCGCAGUCAAG | 0.374 ± 0.346 |
| GGUCACGUCUCAAUCAACUCAAUCCCCAGGGAAAACCCUGGCUAUUUCAACAGCUCGCAGUCAAG | 0.338 ± 0.272 |
| GGUCACGUCUCAAUCAACUCUUUUCCCAGGGAAAUCCCUGGCAUACUCAACAGCUCGCAGUCAAG | 0.334 ± 0.22 |
| GGUCACGUCUCAAUCAACUCUUUUUCCAGGGAAACCCCUGGCAUACUCAACAGCUCGCAGUCAAG | 0.44 ± 0.276 |
| GGUCACGUCUCAAUCAACUCAAGUCCCAGGGAAAACCCUGGCAAUUUCAACAGCUCGCAGUCAAG | 0.381 ± 0.341 |
| GGUCACGUCUCAAUCAACUCUAUUCCCAGGGAAAACCCUGGCAUUUUCAACAGCUCGCAGUCAAG | 0.49 ± 0.262 |
| GGUCACGUCUCAAUCAACUCUUUUUCCAGGGAAACCCCUGGUAUACUCAACAGCUCGCAGUCAAG | 0.445 ± 0.233 |
| GGUCACGUCUCAAUCAACUCAAUCCCCAGGGAAAACCCUGGCAUACUCAACAGCUCGCAGUCAAG | 0.351 ± 0.232 |
| GGUCACGUCUCAAUCAACUCUAUUCCCAGGGAAACCCCUGGCAUACUCAACAGCUCGCAGUCAAG | 0.311 ± 0.273 |
| GGUCACGUCUCAAUCAACUCAACUUCCAGGGAAAACCCUGGCAUUUUCAACAGCUCGCAGUCAAG | 0.305 ± 0.262 |
| GGUCACGUCUCAAUCAACUCUACUCCCAGGGAAAACCCUGGUAAUUUCAACAGCUCGCAGUCAAG | 0.454 ± 0.318 |
